Drawing on PubChem BioAssay (NCI), this text covers growth for seven compounds.

Among the test systems are DU-145 prostate; K-562 leukemia; MALME-3M melanoma; MDA-MB-231 breast; RXF 393 renal; SF-268 CNS; SF-295 CNS; SF-539 CNS; UACC-257 melanoma; M14 melanoma; HCT-15 colon; HT29 colon; SNB-75 CNS; SNB-19 CNS; U251 CNS; PC-3 prostate; SK-MEL-5 melanoma; UACC-62 melanoma; LOX IMVI melanoma; SK-MEL-28 melanoma.
What all share (experiment): NCI-60 one-dose screen, 48 h (100 = growth as untreated, 0 = no growth, -100 = all killed)
Common to all, as to settings: 10 µM unless noted

The panel holds about 83,000 compounds, 20% with a hit somewhere; the sample as a whole holds those more often.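 Cell lines were cultured in 96-well plates, exposed to a single compound concentration, and assessed for percent growth 48 hours later.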 Values without a mark were called inactive. Active and inactive are the calls of the source. Rule for the calls: active = growth percent below 10; inactive = the rest.

On to `N#CC1=C(N)Oc2c(sc3c(F)cccc23)C1c1ccc(F)cc1` (stereo not given), for which the growth is 16.6% in the test with DU-145 prostate; 11.1% in the test on K-562 leukemia; 56.3% in the test on MALME-3M melanoma; 39.6% in the test on MDA-MB-231 breast; -16.5% (active) with RXF 393 renal; 54.4% with SF-268 CNS. For the same compound, the growth in the test with SF-295 CNS was 14.6%; in the test on SF-539 CNS, -14.3% (active); in the test on UACC-257 melanoma, 60.5%; with M14 melanoma, 0.877% (active); in the test with HCT-15 colon it was 26%; in the test on HT29 colon it was 6.86% (active). For the same compound, the growth with SNB-75 CNS was 6.01% (active); in the test with SNB-19 CNS, 27.3%; with U251 CNS, 22.2%; in the test with PC-3 prostate, 28.7%; in the test with SK-MEL-5 melanoma it was 22.3%; with UACC-62 melanoma it was 29.2%. Moreover, the growth in the test with LOX IMVI melanoma was 32.2%; in the test on SK-MEL-28 melanoma, 64%.
Take `O=S(=O)(NCCNc1nccc(-c2c(-c3cccc(F)c3)nc3occn23)n1)c1ccc(Br)cc1`: the growth is 90.4% in the test with DU-145 prostate; 69.1% in the test on K-562 leukemia; 76.9% in the test with MALME-3M melanoma; 82.3% in the test with MDA-MB-231 breast; 68.3% in the test with RXF 393 renal; 90.7% with SF-268 CNS. Moreover, the growth with SF-295 CNS is 99.4%; in the test with SF-539 CNS, 92%; in the test with UACC-257 melanoma, 98.4%; in the test on M14 melanoma, 79.8%; with HCT-15 colon it was 77.9%; in the test on HT29 colon it was 52.3%. The growth in the test on SNB-75 CNS was 78.4%; with SNB-19 CNS, 93.3%; in the test with U251 CNS, 85.5%; in the test with PC-3 prostate it was 73.8%; in the test with SK-MEL-5 melanoma it was 76.3%; with UACC-62 melanoma, 77.5%. The figures for the growth with LOX IMVI melanoma and in the test on SK-MEL-28 melanoma were 75.9% and 91.9%, respectively.
On to `O=C(/C=C/c1ccc(Cl)cc1)c1cccc(Nc2nc(Nc3ccccc3)nc(Nc3ccccc3)n2)c1`, for which the growth was 121% in the test with DU-145 prostate; 71.4% in the test on K-562 leukemia; 95.6% with MALME-3M melanoma; 80.7% with MDA-MB-231 breast; -30.3% (active) in the test on RXF 393 renal; 113% in the test on SF-268 CNS. Besides, the growth in the test on SF-295 CNS is 62.2%; in the test on SF-539 CNS, 116%; with UACC-257 melanoma, 103%; in the test on M14 melanoma it was 94.2%; in the test with HCT-15 colon, 83.9%; in the test with HT29 colon, 99.1%. The growth with SNB-75 CNS was 71.9%; in the test on SNB-19 CNS, 111%; in the test with U251 CNS, 82.7%; in the test on PC-3 prostate, 87.9%; in the test with SK-MEL-5 melanoma, 85.6%; with UACC-62 melanoma it was 96.9%. In addition, the growth was 88.2% in the test with LOX IMVI melanoma and 100% in the test on SK-MEL-28 melanoma.
Consider `O=C(/C=C/c1cn(-c2ccccc2)nc1-c1ccc([N+](=O)[O-])cc1)c1ccc(Cl)cc1`, for which the growth in the test with DU-145 prostate is 20.4%; with K-562 leukemia, 12.4%; with MALME-3M melanoma, 49.7%; with MDA-MB-231 breast, 14.7%; with RXF 393 renal, 27.3%; in the test with SF-268 CNS, 34.5%. Besides, the growth in the test with SF-295 CNS was 77%; in the test on SF-539 CNS, 30%; in the test on UACC-257 melanoma, 103%; with M14 melanoma, 37.8%; with HCT-15 colon, 46.8%; in the test with HT29 colon, 52.5%. The growth was -5.08% (active) with SNB-75 CNS; 52.8% in the test on SNB-19 CNS; 9.68% (active) in the test on U251 CNS; 58.8% in the test on PC-3 prostate; 71.5% with SK-MEL-5 melanoma; 58.9% in the test on UACC-62 melanoma. Further, the growth in the test with LOX IMVI melanoma was 37.8%; in the test on SK-MEL-28 melanoma, 56.7%.
As for `Cc1ccc(-n2c(=S)[nH]c3sc4c(c3c2=O)CCC(=O)C4)cc1`, the growth with DU-145 prostate is 37.8%; in the test with K-562 leukemia, 17%; with MALME-3M melanoma, 50.9%; in the test with MDA-MB-231 breast, 54.6%; in the test with RXF 393 renal, 23.8%; in the test with SF-268 CNS, 48.2%. The growth with SF-295 CNS was 47.9%; in the test on SF-539 CNS it was 11.8%; with UACC-257 melanoma, 54.5%; with M14 melanoma it was 25.9%; in the test with HCT-15 colon, 25%; with HT29 colon, 55.9%. Also, the growth is 28.1% in the test with SNB-75 CNS; 30.9% with SNB-19 CNS; 36.7% in the test with U251 CNS; 41% with PC-3 prostate; 26.7% in the test on SK-MEL-5 melanoma; 10.3% in the test on UACC-62 melanoma. Besides, the growth with LOX IMVI melanoma was 36.3%; in the test with SK-MEL-28 melanoma it was 53%.
For `CN1CCN(c2ccc(C(=O)Nc3cccc(C#Cc4cccc5[nH]nc(N)c45)c3)cc2C(F)(F)F)CC1`, the growth is -20.3% (active) in the test with DU-145 prostate; -36.9% (active) in the test on K-562 leukemia; -66.3% (active) in the test with MALME-3M melanoma; -72.2% (active) with MDA-MB-231 breast; -25.4% (active) with RXF 393 renal; -1.07% (active) in the test on SF-268 CNS. In addition, the growth is -58.5% (active) with SF-295 CNS; -82.7% (active) in the test on SF-539 CNS; -67.1% (active) with UACC-257 melanoma; -69.5% (active) with M14 melanoma; -53.9% (active) in the test on HCT-15 colon; -35.9% (active) with HT29 colon. Further, the growth in the test on SNB-75 CNS was -38.2% (active); in the test with SNB-19 CNS, -78.4% (active); with U251 CNS, -69.1% (active); in the test with PC-3 prostate, -75.4% (active); in the test with SK-MEL-5 melanoma, -27.8% (active); with UACC-62 melanoma, -79.2% (active). Also, the growth is -93.8% (active) with LOX IMVI melanoma and -66.4% (active) in the test on SK-MEL-28 melanoma.
In the case of `O=C(CSc1nc2ccc([N+](=O)[O-])cc2[nH]1)Nc1cccc(C(F)(F)F)c1`, the growth in the test with DU-145 prostate is 30.6%; with K-562 leukemia, 13.6%; in the test with MALME-3M melanoma it was -0.63% (active); with MDA-MB-231 breast, 38.5%; with RXF 393 renal, 44.7%; with SF-268 CNS it was 24.3%. Also, the growth is 33% with SF-295 CNS; 36.5% in the test on SF-539 CNS; 14.3% with UACC-257 melanoma; 27.6% with M14 melanoma; 23.5% in the test on HCT-15 colon; 11.3% in the test with HT29 colon. The growth is 25.5% in the test on SNB-75 CNS; 15.2% in the test on SNB-19 CNS; 16.4% with U251 CNS; 9.66% (active) in the test on PC-3 prostate; -1.54% (active) in the test with SK-MEL-5 melanoma; 6.34% (active) with UACC-62 melanoma. The growth in the test on LOX IMVI melanoma was 26.9%; in the test with SK-MEL-28 melanoma it was 22.2%.
